Data taken from PubChem BioAssay AID1964107 (National Center for Advancing Translational Sciences (NCATS), 2024).
Several values for one entry are separate records, joined by “and”; a condition that tells them apart may be missing. Equal values may be shown once. Screen size: about 31,000 compounds; about 360 (1.2%) were called active. Where a call stands in place of a potency, no number is given. Roughly 8% stayed inconclusive and do not appear here. This is one part of a sample in which actives are shown more often than they occur. The call rests on the fitted dose curve.

target: Polyprotein P1234 (Chikungunya virus (strain S27-African prototype)) (UniProt Q8JUX6); assay: Primary qHTS for inhibitors of NSP2Pro chikungunya virus (CHIKV); details: FRET peptide cleavage, fluorescence 1 h; series mostly up to 24.9 µM; further: nearly all actives have a fitted effect of over 60% in size
Sequence (Q8JUX6 whole entry, looked up): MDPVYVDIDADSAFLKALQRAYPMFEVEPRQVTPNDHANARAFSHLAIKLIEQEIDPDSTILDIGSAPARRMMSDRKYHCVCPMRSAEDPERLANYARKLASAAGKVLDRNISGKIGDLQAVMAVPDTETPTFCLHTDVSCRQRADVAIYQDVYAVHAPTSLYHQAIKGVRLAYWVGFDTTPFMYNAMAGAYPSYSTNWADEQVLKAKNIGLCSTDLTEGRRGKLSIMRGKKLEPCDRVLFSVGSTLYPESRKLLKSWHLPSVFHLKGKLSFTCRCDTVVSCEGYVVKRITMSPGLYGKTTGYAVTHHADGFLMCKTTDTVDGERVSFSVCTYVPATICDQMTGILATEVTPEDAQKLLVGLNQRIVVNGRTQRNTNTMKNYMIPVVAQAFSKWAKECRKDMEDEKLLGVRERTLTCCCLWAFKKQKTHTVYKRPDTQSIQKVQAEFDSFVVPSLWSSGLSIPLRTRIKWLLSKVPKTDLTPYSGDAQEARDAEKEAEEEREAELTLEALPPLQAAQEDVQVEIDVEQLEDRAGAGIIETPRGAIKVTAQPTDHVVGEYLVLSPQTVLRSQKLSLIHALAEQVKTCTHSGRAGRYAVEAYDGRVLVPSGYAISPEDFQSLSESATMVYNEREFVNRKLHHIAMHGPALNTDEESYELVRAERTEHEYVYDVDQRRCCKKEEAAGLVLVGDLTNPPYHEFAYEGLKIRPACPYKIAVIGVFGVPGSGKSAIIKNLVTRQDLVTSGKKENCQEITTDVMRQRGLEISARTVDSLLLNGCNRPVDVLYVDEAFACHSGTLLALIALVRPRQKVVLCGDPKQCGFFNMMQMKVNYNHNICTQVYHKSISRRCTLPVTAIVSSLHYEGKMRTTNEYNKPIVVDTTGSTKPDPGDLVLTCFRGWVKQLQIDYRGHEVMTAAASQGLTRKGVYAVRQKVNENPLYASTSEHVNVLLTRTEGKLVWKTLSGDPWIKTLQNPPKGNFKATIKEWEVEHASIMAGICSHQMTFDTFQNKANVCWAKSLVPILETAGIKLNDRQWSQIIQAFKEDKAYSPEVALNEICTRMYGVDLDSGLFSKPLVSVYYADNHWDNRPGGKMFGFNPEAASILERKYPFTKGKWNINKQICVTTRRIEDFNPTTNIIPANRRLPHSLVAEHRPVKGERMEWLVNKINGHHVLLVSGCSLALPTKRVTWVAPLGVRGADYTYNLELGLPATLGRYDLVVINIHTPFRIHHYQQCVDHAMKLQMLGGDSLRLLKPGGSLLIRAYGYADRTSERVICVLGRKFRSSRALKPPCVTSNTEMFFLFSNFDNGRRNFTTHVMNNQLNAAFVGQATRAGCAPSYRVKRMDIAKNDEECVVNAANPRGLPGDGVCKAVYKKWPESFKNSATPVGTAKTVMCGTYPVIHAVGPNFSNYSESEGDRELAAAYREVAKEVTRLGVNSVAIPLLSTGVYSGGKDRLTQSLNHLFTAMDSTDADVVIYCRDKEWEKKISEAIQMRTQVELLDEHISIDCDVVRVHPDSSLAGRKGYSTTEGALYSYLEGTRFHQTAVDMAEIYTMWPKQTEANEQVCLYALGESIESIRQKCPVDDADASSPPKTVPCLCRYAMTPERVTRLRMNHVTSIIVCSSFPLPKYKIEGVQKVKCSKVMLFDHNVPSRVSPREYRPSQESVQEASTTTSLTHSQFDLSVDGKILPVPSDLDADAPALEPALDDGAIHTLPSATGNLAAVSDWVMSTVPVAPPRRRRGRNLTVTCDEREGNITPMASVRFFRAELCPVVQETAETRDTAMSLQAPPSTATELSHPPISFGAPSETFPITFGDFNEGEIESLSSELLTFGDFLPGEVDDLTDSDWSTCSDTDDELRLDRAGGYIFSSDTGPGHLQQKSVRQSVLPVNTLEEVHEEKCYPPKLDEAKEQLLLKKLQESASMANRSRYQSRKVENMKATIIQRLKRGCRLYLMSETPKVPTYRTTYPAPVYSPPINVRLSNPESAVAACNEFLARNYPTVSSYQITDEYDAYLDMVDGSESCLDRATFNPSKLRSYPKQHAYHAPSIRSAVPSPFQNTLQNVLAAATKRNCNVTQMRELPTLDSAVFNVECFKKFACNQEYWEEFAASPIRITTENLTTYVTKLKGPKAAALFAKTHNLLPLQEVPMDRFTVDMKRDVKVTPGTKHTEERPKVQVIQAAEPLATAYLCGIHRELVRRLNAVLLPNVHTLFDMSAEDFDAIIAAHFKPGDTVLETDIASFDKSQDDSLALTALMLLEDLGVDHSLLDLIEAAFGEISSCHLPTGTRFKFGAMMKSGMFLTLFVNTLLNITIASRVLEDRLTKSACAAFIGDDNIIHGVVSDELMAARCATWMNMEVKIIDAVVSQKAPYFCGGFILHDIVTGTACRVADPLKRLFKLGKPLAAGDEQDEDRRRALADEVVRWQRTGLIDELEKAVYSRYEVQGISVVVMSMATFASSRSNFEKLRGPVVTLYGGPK
Text: PI: Natalia J. Martinez Ph.D. National Center for Advancing Translational Sciences (NCATS), National Institute of Health (NIH), Rockville, Maryland Chikungunya virus (CHIKV) is a mosquito-borne RNA virus that has emerged as one of the most important global arboviral threats in the last decade. Although the first CHIKV vaccine has recently been FDA approved for use in healthy adults at increased risk, to date, there are no available antiviral drugs for CHIKV infection. CHIKV nsP2 protease plays a crucial role in the processing of the viral polypeptide precursor to release enzymes required for viral replication, thus making it a promising drug target for antiviral discovery. Here, we established a high-throughput pipeline to identify small molecule inhibitors of nsP2 proteolytic activity. The pipeline is composed of a suite of 1,536-well in vitro assays to support quantitative high-throughput (qHTS) screening campaigns. Specifically, we developed a fluorescence resonance energy transfer (FRET)-based assay using a fluorogenic peptide substrate encompassing an endogenous cleavage site and purified recombinant protease domain (nsP2pro). Using this assay, we interrogated ~37,000 small molecules, including those in drug repurposing libraries as well as chemically diverse and medicinal chemistry-friendly compounds. Hits were selected for follow-up validation against full-length nsP2 and an additional peptide. FRET-based 1,536-well assays for papain, hepatitis C virus NS3-4A, and human furin proteases were implemented to characterize compound selectivity. […] Novel compounds were identified to be potential nsP2 inhibitors and molecular docking analyses were performed to explain the binding mode of selected hits. In vitro antiviral activity was evaluated for a subset of compounds using a high-throughput CHIKV infection assay. To our knowledge, the pipeline presented here is unprecedented for CHIKV antiviral discovery research.
PROTOCOL TABLE (as described by Inglese J, Shamu CE and Guy RK. 2007) SEQUENCE No. (e.g., 1, 2, 3, etc.); […] (e.g., Cells, Incubation, Reagent, etc.); VALUE; DESCRIPTION. 1; Control / Compound; 20 nL; Echo 655 acoustic dispenser, Greiner 1536-well solid bottom black plate. 2; Enzyme; 4 uL; BioRAPTR FRD liquid dispenser (Beckman Coulter). 3; Incubation; 15 min; room temperature. 4; Reagent; 4 uL; 2.5 uM Peptide 2 substrate. 5; Incubation; 1 hr; room temperature. 6; Detection; Fluorescence; WiewLux microplate reader (PerkinElmer), 525 nm excitation, 598/25 nm emission. NOTES (numbers refer to sequence numbers above). 1. Briefly, 20 nL DMSO, positive control ZnAc (20nM final concentration), and test compounds were transferred into a 1,536-well solid bottom black plate (789176-F, Greiner One) via Echo 655 acoustic dispenser (Beckman Coulter). For primary screens, compounds were tested at 7 concentrations, 1:3 dilution points ranging from 25 uM to 34 nM. Follow-up confirmatory screens were carried out at 11 concentrations, 1:3 dilution points from 25 uM to 0.42 nM. 2. Four uL nsP2pro enzyme mix (150 nM final concentration) in 10 mM Tris-HCl pH 8.0 with 0.01% Tween 20 assay buffer was dispensed into the plate using a BioRAPTR FRD liquid dispenser (Beckman Coulter). 3. The plate was incubated at room temperature (protected from light) for 15 min 4. Four microliter of peptide 2 substrate (2.5 uM final concentration) in assay buffer was added to the plate. 5. After 1 hour, plates were immediately read on a ViewLux high-throughput CCD imager (Exposure = 10 sec, Gain = High, Speed = Slow, Binning = 2X). The above assay was also incorporated in the NCATS HTS facility41, which allowed for robotic liquid and compound dispensing, microplate handling, and fluorescence reading.. REFERENCE: Inglese J, Shamu CE and Guy RK, Reporting data from high throughput screening of small molecule libraries, Nature Chemical Biology, 2007, 3(8): 438-441. doi.org/10.1038/nchembio0807-438.
Potency means the concentration at half of the fitted maximal effect.

| Compound | Potency |
| --- | --- |
| Cc1cccc(Nc2nc(C)nc(N)c2S(=O)(=O)c2ccccc2)c1 | inactive |
| COc1ccc(CNC(=O)c2cc3c(s2)CN(C2CC2)C3)cc1OC | inactive |
| CS(=O)(=O)c1ccc(OC[C@H]2C[C@@H](NC(=O)c3ccccc3)[C@H](O)[C@@H]2O)cc1 | inactive |
| COC(=O)c1ccccc1NC(=O)c1ccc(COc2ccccc2Cl)o1 | inactive |
| COc1cccc(CNc2ccc(S(=O)(=O)Nc3cc(C)on3)cc2)c1O | inactive |
| COc1cc(OC)c(NC(=O)c2ccc(Cc3cc4c(cc3C)C(C)(C)CCC4(C)C)o2)c(OC)c1 | 11.1 µM (active) |
| CCCCNc1nc(C)nc2c1nc(-c1ccccc1)n2CCCCN(CC)CC | inactive |
| COc1ccccc1N1CCN(c2ccc(=O)n(CC(=O)NCc3ccc(OC(C)C)cc3)n2)CC1 | inactive |
| Cc1nc(C)c(-c2ccc3ncnc(N(C)Cc4sccc4C)c3c2)s1 | inactive |
| Cc1ccc(OCCn2c(CCNC(=O)c3ccccc3)nc3ccccc32)cc1 | inactive |
| O=C(CSc1oc(-c2ccc(F)cc2)nc1S(=O)(=O)c1ccc(Br)cc1)NC1CCCCC1 | inactive |
| COc1ccc(/C=C2/C(=O)Nc3ccccc32)cc1O | inactive |
| O=C1C(F)N([S+](=O)([O-])c2ccc3c(c2)OCCO3)CCN1[S+](=O)([O-])c1c(F)cccc1F (configuration not stated) | inactive |
| CNC(=O)[C@@H]1C[C@@H](O)CN1C1CCN(C(=O)C2(c3ccccc3)CC2)CC1 | inactive |
| CCCc1nc(C(=O)N2CCC3(CCCNC3)C2)cs1 (configuration not stated) | inactive |
| CCOC(=O)c1ccc(NC(=O)c2c(NCc3cccc(OC)c3)sc3c2CCC3)cc1 | inactive |
| O=C(CCc1cn(Cc2ccc(F)cc2)c2ccccc12)NC1CCCCC1 | inactive |
| COCCCN1CCC(NC(=O)c2cc(Cl)c(N)c3c2OCC3)CC1 | inactive |
| Cc1cc(-c2ccc(C)c(S(=O)(=O)N3c4ccccc4CC3C)c2)on1 (configuration not stated) | inactive |
| NC(=O)CN1CC2(CCC1=O)CCN(C[C@@H](O)CO)CC2 | inactive |
| COc1cc(C(C)=O)ccc1O[C@@H]1O[C@H](CO[C@@H]2OC[C@@H](O)[C@H](O)[C@H]2O)[C@@H](O)[C@H](O)[C@H]1O | inactive |
| Cc1ccc(C2CCN(C(=O)c3cnn(-c4ccccc4Cl)c3C3CCN(C(=O)OC(C)(C)C)CC3)C2)cc1 (configuration not stated) | inactive |
| COc1cccc(Nc2ccc(N3CCN(C(C)=O)CC3)cc2)c1OC | inactive |
| Cn1nnnc1Sc1ncnc2n[nH]c(-c3cccc(S(C)(=O)=O)c3)c12 | 2.82 µM (active) |

| Compound | Potency |
| --- | --- |
| Cc1ccsc1C(=O)C1CCCN(Cc2ccc(OC(C)C)c(CO)c2)C1 (configuration not stated) | inactive |
| Cc1cccc(OCCCC(=O)Nc2sc3c(c2C(N)=O)CCC(C)C3)c1 (configuration not stated) | inactive |
| Cc1nc(C)c(-c2ccc3ncnc(NCc4ncc[nH]4)c3c2)s1 | inactive |
| Cc1c(P(=S)(c2ccccc2)c2ccccc2)[n+]2ccccc2n1CCCCc1ccccc1 | inactive |
| Oc1ccc2c3c1O[C@H]1c4[nH]c5c(N=C=S)cccc5c4C[C@@]4(O)[C@@H](C2)N(CC2CC2)CC[C@]314 | inactive |
| Cc1ccc(CN(C(=O)c2ccccc2[N+](=O)[O-])c2ccccn2)cc1 | inactive |
| N#Cc1ccc(NCCNCC(=O)N2CCCC2C#N)nc1 (configuration not stated) | inactive |
| O=c1cc(-c2cccnc2)oc2c(-c3cccc(CO)c3)nccc12 | inactive |
| COc1ccc(CCNS(=O)(=O)c2cc(-c3cc(C)no3)ccc2C)cc1OC | inactive |
| Cc1ccc(-c2ccccc2CN2CCN([S+](=O)([O-])c3cccc(C(F)(F)F)c3)CC2)cc1Cl | inactive |
| CN(C(=O)c1ccc2c(c1)N(Cc1cccc(Cl)c1)C(=O)c1ccccc1S2=O)C1CCCCC1 (configuration not stated) | inactive |
| Fc1cc(Nc2nc(-c3ccncc3)nc3ccccc23)ccc1N1CCCCC1 | inactive |
| N#Cc1cc(-c2nc(Nc3ccc(F)c(F)c3)c3ccccc3n2)ccn1 | inactive |
| COc1ccc(OC)c(NC(=O)C2CCCN(S(=O)(=O)c3ccc4c(c3)CCCC(=O)N4)C2)c1 (configuration not stated) | inactive |
| COc1ccc(OC)c(NC(=O)CSC2=Nc3ccccc3C3=NC(CC(=O)NCCc4ccccc4)C(=O)N23)c1 (configuration not stated) | inactive |
| O=C(C1CCCC1)N1CC2(CCCN(Cc3ccccn3)C2)Cc2ccccc21 (configuration not stated) | inactive |
| COc1cccc(CNCCSc2nnnn2C)c1OCc1ccccc1Cl | inactive |
| COc1ccccc1CNC(=O)CN1CCCC(CO)(CC2CC2)C1 (configuration not stated) | inactive |
| CC(C)(O)c1ccc2c(c1)C(=O)CC1[C@](C)(CO)CCC[C@]21C (some centres not stated) | inactive |
| O=C(Cn1c(=O)n(-c2ccc(F)cc2)c(=O)c2sccc21)Nc1cccc(C(F)(F)F)c1 | inactive |
| N#CSc1cc(SC#N)c(N)nc1N | 664 nM (active) and 351 nM (active) and 1.24 µM (active) |
| O=C(Nc1ccc2ncnc(N3CCCCC3)c2c1)C1CCCCC1 | inactive |
| CCCN1CCc2nc(N3CCN(C)CC3)ncc2C1 | inactive |
